Screening data deposited in PubChem BioAssay by National Center for Advancing Translational Sciences (NCATS).
TCR activator = activates T cell receptor signaling; primary human leukocytes, anti-CD3, IL-2 HTRF, 48 h; Potency, µM (highest dose often 9.22 µM), for the others: top-dose activation of IL-2 secretion, most hits filed as activators; 330,000 tested, under 10 active; AID 504894; further: % of control where 0% means no effect
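Using a-CD3 beads without co-stimulation, primary human leukocytes were exposed to compounds for 48 hr. An HTRF IL-2 kit measured the cytokine, with europium-to-d2 energy transfer producing emission at 665nm upon 320nm excitation.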
Sfp PPTase inh = Sfp phosphopantetheinyl transferase inhibition; Biochemical Sfp PPTase activity, qHTS; Potency, µM, for inactives: largest response in the series, negative = inhibition, hits mostly inhibitors; hit rate 3.5% among 310,000; AID 1490;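 further: the enzyme is Sfp with the accession as filed and its product quenches rhodamine fluorescence; potency means the concentration at half of the fitted maximal effect; 0% = enzyme reaction without inhibitor and -100% = no enzyme wells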
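Reaction rates are the 30-min fluorescence difference (ex 525, em 598 nm) in wells containing 15 nM Sfp, 5 uM rhodamine-CoA and 12.5 uM BHQ-2-YbbR at pH 7.6 with 10 mM MgCl2.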
ClpP mod = qHTS Assay for Activators of ClpP | ATP-dependent Clp protease proteolytic subunit (Bacillus subtilis (strain 168)), P80244 | purified B. subtilis ClpP, FRET peptide cleavage, 20 min | Potency, µM (titrated, usually from 57.5 µM), inactives show at the highest dose activity change, negative = active | hit rate 1.9% among 340,000; active means well fitted falling curve with a large enough effect; inconclusive means small, poorly fitted or top-dose-only effect; inactive means no such curve, though single readings can be large or run the other way; further: potency means the concentration at half of the fitted maximal effect; the source files actives as falling curves though it sought activators and does not explain the sign; nearly all actives have a fitted effect of over 65% in size
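Buffer: 100 mM Tris/HCl pH8, 100 mM KCl, 0.05% low protease BSA, 2.5% glycerol, 0.01% Tween-20. ClpP 10 microg/mL final; 20 min RT; delta FRET normalized to ADEP and DMSO controls.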
uPA generation = cell surface uPA generation inhibition | cell surface uPA generation assay, qHTS | Potency, µM (series often up to 38.3 µM), without a hit: top-dose activity change, negative = inhibition, most hits filed as inhibitors | hit rate 0.31% among 330,000 | AID 540303; active means well fitted inhibition curve with a large enough effect; inconclusive means small, poorly fitted or top-dose-only effect; inactive means no such curve, though single readings can be large or run the other way; tested in mouse RAW 264.7 cells; further: potency means the concentration at half of the fitted maximal effect; on the % scale 0 is the no-effect control and ±100 the full control effect; nearly all actives have a fitted effect of over 55% in size
* hit, by the source's call; u = inconclusive; x = not tested or not shown; [ ] = another dose, or the depositor's remark. Rows were chosen to be rich in hits. Some 4.2% of all compounds tested hit in one or more screens of this group. Unless noted, the call rests on the fitted dose curve; in most records, active means well fitted curve in the direction sought with a large enough effect; inconclusive means small, poorly fitted or top-dose-only effect, or another doubt; inactive means no such curve, though single readings can be large; an effect the other way counts as inactive or inconclusive.

SMILES	TCR activator	Sfp PPTase inh	ClpP mod	uPA generation
CCOc1ccc(NS(=O)(=O)c2ccc(NC(=O)N3CCCC3)cc2)cc1	x	x	0%	x
COc1cc(CNc2ncnc3ccc(-c4c(C)noc4C)cc23)cc(OC)c1OC	x	9%	x	x
O=C(O)c1ccccc1-c1cc2ccccc2[nH]1	0%	x	0%	2%
COCC(=O)N(Cc1cc2ccc(C)cc2[nH]c1=O)c1ccc(C)cc1C	-2%	14%	0%	-1%
O=C(Cn1c(=O)c(CNc2ccccc2)cc2cc3c(cc21)OCCO3)Nc1ccccc1Cl	x	x	6%	x
O=c1cccc2n1Cc1cc3ccccc3nc1-2	-14%	12%	4%	7.9µM*
Cc1ccsc1/C=C/c1ccc2cccc(O)c2n1	-2%	50µM*	-3%	x
COc1cc(SC)ccc1C(=O)Nc1ccc(Br)cn1	-4%	-6%	-7%	u
Cc1snc(SCC(=O)c2ccc(Cl)cc2)c1C#N	4%	28µM*	-2%	x
COc1ccccc1C(NC(=O)CC(C)C)c1c(O)ccc2ccccc12 (configuration not stated)	-1%	27%	35µM*	11%
CC(C)(C)c1ccc(C(=O)NC(=O)COC(=O)c2ccc(Br)o2)cc1	-4%	x	32µM*	-7%
Cn1c2c(c(=O)n(C)c1=O)C(c1ccccc1F)C(C#N)=C(N)O2 (configuration not stated)	6%	-22%	x	1%
CCOC(=O)c1cc(-c2ccc(OC)cc2)n(CCC(=O)Nc2ccc(OC)cc2OC)c1C	x	x	-4%	x
Cc1ccc(S(=O)(=O)Nc2ccc(NC(=O)/C=C/C(=O)O)cc2)cc1	0%	5%	x	1%
CN(C)C(=O)c1ccc(-c2nc(N(C)C)c3ccccc3n2)cc1	x	4%	x	x
COCc1cc(C)n(CC(=O)NC(C)c2ccccc2)c(=O)c1C#N (configuration not stated)	x	-11%	16µM*	-3%
Cc1ccc2cc(C(c3nnnn3C3CCCC3)N3CCN(c4ccc(F)cc4)CC3)c(=O)[nH]c2c1 (configuration not stated)	-1%[46.1 µM]	35µM*	-12%	-6%
COCCNC(=S)NN=C1CCCCCC1	-7%	56µM*	-1%	-14%
O=C(NCc1cccnc1)c1ccc(-c2ccccc2[N+](=O)[O-])o1	3%[46.1 µM]	3%	2%	-3%
Cc1ccc2cc(-c3noc(C(C)(C)C)n3)c(=O)[nH]c2c1	-5%	0%	28µM*	-2%
Cc1ccc(-n2ncc(C(=O)N3CCN(Cc4ccccc4)CC3)c2C2CCN(C(=O)OC(C)(C)C)CC2)c(C)c1	x	x	0%	x
Cc1cc(NC(=O)CSc2nc3c([nH]c4ccccc43)c(=O)n2-c2ccccc2F)no1	-3%	-1%	-21%	22%
CCN(CCN(C)C)C(=O)Cn1ncc2c([nH]c3ccc(C)cc32)c1=O	x	x	4%	x
COc1ccc2[nH]c(=O)c(CN(c3ccccc3)S(=O)(=O)c3ccccc3)cc2c1	-1%	4%	-9%	-1%
COc1ccc(NC(=O)CSc2nnc(-c3ccccc3)n2Cc2ccco2)c(OC)c1	-1%	u	-2%	4%
SMILES	TCR activator	Sfp PPTase inh	ClpP mod	uPA generation
Cc1cccc(N=C/C(C(=O)C(F)(F)F)=C(\O)c2ccco2)c1	-7%[46.1 µM]	8%	-8%	0%
COc1ccc(-c2cc(C(=O)Nc3cccc(O)c3)no2)cc1	-2%	16%	-5%	5µM*
COC(=O)C1=C(O)/C(=C\c2ccc(CNS(=O)(=O)c3ccccc3)o2)N=C1C	2%	50µM*	-1%	-2%
O=C(COc1ccccc1)Nc1cccc(-c2nc3cc4ccccc4cc3[nH]2)c1	6%	14%	6.3µM*	x
C=CCC(C)(O)C#Cc1ccccc1 (configuration not stated)	x	10%	x	x
Cc1cccc(NC(=O)c2cc(NC(=O)c3ccco3)ccc2N2CCCCC2)c1	x	-3%	18µM*	-1%
Cc1ccc2[nH]c(C(=O)NN=C3CCCCC3)c(-c3ccccc3)c2c1	-4%	-9%	-1%	-7%
CCOC(=O)c1oc2nc(C)c3c(c2c1N)CC(C)(C)OC3	x	-2%	10µM*	1%
Cc1cccc(NC(=O)/C(=C\c2ccco2)NC(=O)c2cccs2)c1	9%	56µM*	1%	0%
Cc1nc(C)c(-c2csc(Nc3ccc(N)cc3)n2)s1	0%	-29%	1%	4.5µM*
Cc1cccc(C)c1OCCCn1c(CCNC(=O)C2CCCCC2)nc2ccccc21	x	x	-3%	x
COCCSc1ccccc1C(=O)Nc1nnc(C)s1	0%	-1%	0%	0%
O=C(CSc1nc2c([nH]c3ccccc32)c(=O)n1-c1ccc(F)cc1)N1CCc2ccccc21	x	x	-15%	x
NC(=O)c1c(NC(=O)COC(=O)c2ccc(S(=O)(=O)Nc3ccccc3)cc2)sc2c1CCCC2	0%	14%	20µM*	-2%
C=CCn1cc(-c2cccc(Cl)c2)cc(C#N)c1=O	0%	18%	28µM*	-8%
Cc1noc(C)c1S(=O)(=O)NCCc1csc2nc(-c3ccc(F)cc3)nn12	x	x	1%	x
CSc1ccc(CN2CCN(Cc3ccc([N+](=O)[O-])cc3)CC2)cc1	x	-8%	0%	-6%
Cc1ccccc1NC(=O)CSc1nc2c(c(-c3ccco3)c1C#N)CCCC2	10%	14%	0%	x
Cc1cccc2c(=O)cc(CSc3ccccc3NC(=O)c3cccc(F)c3)[nH]c12	x	x	2%	x
CCc1cc2c(=O)c(-c3cscn3)coc2c(CN(C)C)c1O	-6%	0%	16µM*	0%
CCOC(=O)/C(C#N)=C1/C(=O)N(Cc2ccccc2)c2ccccc21	0%	45µM*	x	-6%
O=C(OCC(=O)c1ccccc1Br)c1ccccn1	1%	56µM*	-1%	1%
O=S1(=O)C=C(Sc2nnc(-c3ccccc3)o2)c2ccccc21	1%	16µM*	-1%	x
COc1ccc(-n2cc(C(=O)NCc3ccccc3)c3ccccc3c2=O)cc1	x	x	-7%	x
O=C(O)c1cccc(Cn2c(Cl)c(/C=N/Nc3ccccc3)sc2=O)c1	-3%	8.9µM*	0%	0%
